According to PubChem BioAssay (EPA / NIEHS):
Calls of active or inactive are those of the source. How the source made its calls: active means hit-call score of the fitted dose curve at least 0.9, where 1 is the maximum; inactive means score below 0.9.

What was measured:
[1] = read-out: Cyclin D2 (CCND2), CCND2 (gene 894); experiment: LTEA_HepaRG_CCND2: Life Technologies and Expression Analysis (LTEA) Assay for Cyclin D2 (CCND2) using HepaRG (AID 2283449); details: mRNA level, 48 h; actives raise or lower the signal;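 further: CCND2 transcript measured by TaqMan qRT-PCR and normalised to three housekeeping genes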
In short: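 Chemicals in 0.5% DMSO, eight half-log concentrations from 100 uM top, were applied in duplicate for 48 h to human HepaRG cells in serum-free induction medium. CCND2 mRNA by TaqMan qRT-PCR, normalised to ACTB/GAPDH/POLR2A; bidirectional fit versus DMSO.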

[2] = read-out: Cyclin Dependent Kinase Inhibitor 1A (CDKN1A), CDKN1A (gene 1026); experiment: LTEA_HepaRG_CDKN1A: Life Technologies and Expression Analysis (LTEA) Assay for Cyclin Dependent Kinase Inhibitor 1A (CDKN1A) using HepaRG (AID 2283450); details: mRNA level, 48 h; actives raise or lower the signal
In short: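 Gain or loss of CDKN1A transcript is scored by bidirectional fitting against 0.5% DMSO vehicle. Human HepaRG cultures receive chemicals for 48 h across an 8-point series peaking at 100 uM; expression comes from qRT-PCR.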

[3] = read-out: Cyclin D1 (CCND1), CCND1 (gene 595); experiment: LTEA_HepaRG_CCND1: Life Technologies and Expression Analysis (LTEA) Assay for Cyclin D1 (CCND1) using HepaRG (AID 2283451); details: mRNA level, 48 h; actives raise or lower the signal
In short: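 Expression change is measured by qRT-PCR in HepaRG cells after 48 h treatment across eight concentrations topping at 100 uM, with duplicate wells and DMSO (0.5%) serving as baseline for bidirectional fitting.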

[4] = read-out: catalase (CAT), CAT (gene 847); experiment: LTEA_HepaRG_CAT: Life Technologies and Expression Analysis (LTEA) Assay for catalase (CAT) using HepaRG (AID 2283452); details: mRNA level, 48 h; actives raise or lower the signal
In short: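 HepaRG cells in serum-free induction medium, 0.5% DMSO vehicle, exposed 48 h in duplicate over 8 half-log concentrations from 100 uM. CAT mRNA measured by qRT-PCR, normalized to ACTB, GAPDH, POLR2A; bidirectional fit versus DMSO.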

[5] = read-out: flavin-containing dimethylaniline monooxygenases 3 (FMO3), FMO3 (gene 2328); experiment: LTEA_HepaRG_FMO3: Life Technologies and Expression Analysis (LTEA) Assay for flavin-containing dimethylaniline monooxygenases 3 (FMO3) using HepaRG (AID 2283453); details: mRNA level, 48 h; actives raise or lower the signal
In short: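 Differentiated HepaRG cells in serum-free induction medium, exposed 48 h in duplicate to 8 half-log concentrations up to 100 uM in 0.5% DMSO. FMO3 mRNA by qRT-PCR, normalized to ACTB, GAPDH, POLR2A; bidirectional fit vs DMSO.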

[6] = read-out: Cytochrome P450 (CYP1A1), CYP1A1 (gene 1543); experiment: LTEA_HepaRG_CYP1A1: Life Technologies and Expression Analysis (LTEA) Assay for Cytochrome P450 (CYP1A1) using HepaRG (AID 2283454); details: mRNA level, 48 h; actives raise or lower the signal
In short: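 Using HepaRG cultures with 0.5% DMSO as vehicle, eight-concentration exposures (max 100 uM) lasted 48 h. Transcript levels were measured by TaqMan qRT-PCR and normalized to ACTB, GAPDH and POLR2A.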

[7] = read-out: CFLAR gene, CFLAR (gene 8837); experiment: LTEA_HepaRG_CFLAR: Life Technologies and Expression Analysis (LTEA) Assay for CFLAR gene using HepaRG (AID 2283455); details: mRNA level, 48 h; actives raise or lower the signal
In short: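 Differentiated HepaRG cells in serum-free induction medium were exposed 48 h in duplicate to eight half-log concentrations up to 100 uM in 0.5% DMSO; mRNA measured by TaqMan qRT-PCR, normalized to ACTB, GAPDH, POLR2A; bidirectional fitting versus DMSO.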

[8] = read-out: Forkhead box O1 (FOXO1), FOXO1 (gene 2308); experiment: LTEA_HepaRG_FOXO1: Life Technologies and Expression Analysis (LTEA) Assay for Forkhead box O1 (FOXO1) using HepaRG (AID 2283456); details: mRNA level, 48 h; actives raise or lower the signal
In short: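 Differentiated HepaRG cells, in serum-free induction medium with 0.5% DMSO, exposed 48 h in duplicate to 8-point half-log series from 100 uM. FOXO1 mRNA measured by TaqMan qRT-PCR, normalized to ACTB, GAPDH, POLR2A; bidirectional fit versus DMSO.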

[9] = read-out: growth arrest and DNA damage 45 (GADD45A), GADD45A (gene 1647); experiment: LTEA_HepaRG_GADD45A: Life Technologies and Expression Analysis (LTEA) Assay for growth arrest and DNA damage 45 (GADD45A) using HepaRG (AID 2283458); details: mRNA level, 48 h; actives raise or lower the signal
In short: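 Differentiated HepaRG cells exposed 48 h in serum-free induction medium to 8 concentrations, top 100 uM in half-log steps, 0.5% DMSO. GADD45A mRNA quantified by qRT-PCR, normalized to ACTB, GAPDH and POLR2A; bidirectional fit versus DMSO.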

[10] = read-out: Forkhead box O3 (FOXO3), FOXO3 (gene 2309); experiment: LTEA_HepaRG_FOXO3: Life Technologies and Expression Analysis (LTEA) Assay for Forkhead box O3 (FOXO3) using HepaRG (AID 2283459); details: mRNA level, 48 h; actives raise or lower the signal
In short: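 Differentiated human HepaRG cells, 48 h post-plating, exposed in duplicate for 48 h in serum-free induction medium; 8-point half-log series from 100 uM in 0.5% DMSO. FOXO3 mRNA by TaqMan qRT-PCR, normalized to ACTB/GAPDH/POLR2A; bidirectional fit versus DMSO.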

[11] = read-out: ABC Transporter (ABCB1), ABCB1 (gene 5243); experiment: LTEA_HepaRG_ABCB1: Life Technologies and Expression Analysis (LTEA) Assay for ABC Transporter (ABCB1) using HepaRG (AID 2283460); details: mRNA level, 48 h; actives raise or lower the signal
In short: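 HepaRG cells exposed in duplicate for 48 h in serum-free induction medium to eight half-log concentrations up to 100 uM in 0.5% DMSO. ABCB1 mRNA quantified by qRT-PCR, normalised to ACTB, GAPDH and POLR2A; fitted bidirectionally versus DMSO.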

[12] = read-out: growth arrest and DNA damage 45 (GADD45B), GADD45B (gene 4616); experiment: LTEA_HepaRG_GADD45B: Life Technologies and Expression Analysis (LTEA) Assay for growth arrest and DNA damage 45 (GADD45B) using HepaRG (AID 2283461); details: mRNA level, 48 h; actives raise or lower the signal
In short: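 Human HepaRG monolayers receive chemicals for 48 h at eight half-log concentrations, highest 100 uM, in 0.5% DMSO. Expression is measured by TaqMan qRT-PCR and normalized to ACTB, GAPDH and POLR2A.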

[13] = read-out: ABC Transporter (ABCC3), ABCC3 (gene 8714); experiment: LTEA_HepaRG_ABCC3: Life Technologies and Expression Analysis (LTEA) Assay for ABC Transporter (ABCC3) using HepaRG (AID 2283462); details: mRNA level, 48 h; actives raise or lower the signal
In short: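 Transcriptional change of ABCC3 in HepaRG after 48 h treatment, determined by qRT-PCR normalized to endogenous controls. Concentrations spanned eight half-log steps to 100 uM in 0.5% DMSO.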

[14] = read-out: ABC Transporter (ABCB11), ABCB11 (gene 8647); experiment: LTEA_HepaRG_ABCB11: Life Technologies and Expression Analysis (LTEA) Assay for ABC Transporter (ABCB11) using HepaRG (AID 2283463); details: mRNA level, 48 h; actives raise or lower the signal
In short: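 Differentiated human HepaRG cells in serum-free induction medium, dosed in duplicate for 48 h. Eight-point half-log series from 100 uM in 0.5% DMSO; ABCB11 mRNA by qRT-PCR, normalized to ACTB, GAPDH, POLR2A, fitted bidirectionally versus DMSO.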

[15] = read-out: ABC Transporter (ABCC2), ABCC2 (gene 1244); experiment: LTEA_HepaRG_ABCC2: Life Technologies and Expression Analysis (LTEA) Assay for ABC Transporter (ABCC2) using HepaRG (AID 2283464); details: mRNA level, 48 h; actives raise or lower the signal
In short: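 After plating and 48 h culture, HepaRG medium is replaced with serum-free induction medium and chemicals are added (8 concentrations, max 100 uM, 0.5% DMSO) for 48 h. Total RNA then undergoes qRT-PCR for ABCC2 with housekeeping normalization.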

[16] = read-out: Broad substrate specificity ATP-binding cassette transporter ABCG2 (Homo sapiens) (UniProt Q9UNQ0); experiment: LTEA_HepaRG_ABCG2: Life Technologies and Expression Analysis (LTEA) Assay for ABC Transporter (ABCG2) using HepaRG (AID 2283465); details: mRNA level, 48 h; actives raise or lower the signal
In short: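 Differentiated HepaRG cells were exposed for 48 h in serum-free induction medium to 8 half-log concentrations, top 100 uM, in 0.5% DMSO. ABCG2 mRNA was measured by qRT-PCR, normalized to ACTB, GAPDH and POLR2A, with bidirectional fitting versus DMSO.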

[17] = read-out: Peroxisomal acyl-coenzyme A oxidase 1 (ACOX1) gene, ACOX1 (gene 51); experiment: LTEA_HepaRG_ACOX1: Life Technologies and Expression Analysis (LTEA) Assay for Peroxisomal acyl-coenzyme A oxidase 1 (ACOX1) gene using HepaRG (AID 2283467); details: mRNA level, 48 h; actives raise or lower the signal
In short: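 HepaRG cells, plated 48 h then switched to serum-free induction medium, were exposed in duplicate for 48 h to 8-point half-log concentrations up to 100 uM in 0.5% DMSO. ACOX1 mRNA was measured by qRT-PCR, normalized to ACTB/GAPDH/POLR2A, and fitted bidirectionally versus DMSO.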

[18] = read-out: ATP-citrate lyase (ACLY), ACLY (gene 47); experiment: LTEA_HepaRG_ACLY: Life Technologies and Expression Analysis (LTEA) Assay for ATP-citrate lyase (ACLY) using HepaRG (AID 2283466); details: mRNA level, 48 h; actives raise or lower the signal
In short: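 Differentiated HepaRG cells exposed 48 h in serum-free induction medium to eight half-log concentrations up to 100 uM in 0.5% DMSO, duplicates. Transcript measured by Fluidigm TaqMan qRT-PCR, normalized to ACTB, GAPDH, POLR2A; bidirectional fit versus DMSO.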

[19] = CEETOX_H295R_TESTO: CeeTox H295R High-throughput Steroidogenesis Assay for Testosterone (TESTO) (AID 2283457); details: actives raise or lower the signal
In short: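 Steroidogenesis in H295R cells following OECD 456 with minor changes; 48 h exposure. Medium testosterone by HPLC-MS/MS, DMSO as baseline, with MTT viability run in parallel.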

[20] = read-out: Alkaline Phosphatase, Placental (ALPP) gene, ALPP (gene 250); experiment: LTEA_HepaRG_ALPP: Life Technologies and Expression Analysis (LTEA) Assay for Alkaline Phosphatase, Placental (ALPP) gene using HepaRG (AID 2283468); details: mRNA level, 48 h; actives raise or lower the signal
In short: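 Using human liver HepaRG cells, chemicals are tested in duplicate over 48 h at half-log concentrations topping at 100 uM; phenobarbital 1 mM serves as induction control. ALPP mRNA change by qRT-PCR, bidirectional fit against vehicle.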

Measured: AC50

Sequence of Broad substrate specificity ATP-binding cassette transporter ABCG2 (Homo sapiens) (Q9UNQ0 whole entry, looked up): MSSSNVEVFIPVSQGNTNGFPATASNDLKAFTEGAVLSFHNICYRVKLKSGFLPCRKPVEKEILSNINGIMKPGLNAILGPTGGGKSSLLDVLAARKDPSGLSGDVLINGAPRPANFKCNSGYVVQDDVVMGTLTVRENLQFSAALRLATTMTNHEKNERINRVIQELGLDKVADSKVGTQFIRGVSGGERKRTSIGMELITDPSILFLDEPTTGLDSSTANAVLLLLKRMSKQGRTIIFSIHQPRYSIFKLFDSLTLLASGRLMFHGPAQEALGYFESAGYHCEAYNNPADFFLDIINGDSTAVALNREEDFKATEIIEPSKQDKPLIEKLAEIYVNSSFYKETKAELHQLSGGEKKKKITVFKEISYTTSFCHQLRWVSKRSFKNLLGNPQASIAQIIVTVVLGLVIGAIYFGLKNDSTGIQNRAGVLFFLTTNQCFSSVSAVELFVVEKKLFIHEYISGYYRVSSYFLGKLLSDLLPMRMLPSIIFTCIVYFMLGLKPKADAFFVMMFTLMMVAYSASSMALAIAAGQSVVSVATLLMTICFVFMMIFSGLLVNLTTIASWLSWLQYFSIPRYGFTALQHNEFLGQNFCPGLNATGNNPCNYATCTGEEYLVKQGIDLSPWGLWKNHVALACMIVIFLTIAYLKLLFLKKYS

C=C(C)CN(CC)c1c([N+](=O)[O-])cc(C(F)(F)F)cc1[N+](=O)[O-]
active: [6] 44.4 µM
not listed: [18] | [19] | [20]
inactive: all other assays above

CCN(CC)c1nc(C)cc(OP(=S)(OC)OC)n1
active: [6] 31.1 µM | [15] 19.9 µM
not listed: [1] | [19] | [20]
inactive: all other assays above

CCOc1cc(C(C)(C)C)ccc1C1COC(c2c(F)cccc2F)=N1 (centres undefined)
active: [6] 19.2 µM | [11] 6.97 µM | [15] 8.66 µM | [16] 9.15 µM
not listed: [1] | [20]
inactive: all other assays above

CN/C(=N\[N+](=O)[O-])NCc1cnc(Cl)s1
active: [16] 28.6 µM
not listed: [18] | [19] | [20]
inactive: all other assays above

Nc1c(Cl)c(Cl)nc(C(=O)O)c1Cl
active: [6] 50 µM
not listed: [1] | [19] | [20]
inactive: all other assays above

CCSC(=O)N1CCCCCC1
not listed: [1] | [18] | [19]
inactive: all other assays above

CC(C)Oc1cccc(NC(=O)c2ccccc2C(F)(F)F)c1
active: [1] 0.0398 µM | [6] 81.6 µM | [11] 50 µM
not listed: [7] | [18] | [19] | [20]
inactive: all other assays above
